# Pf growth 96h: P. falciparum growth inhibition at 96 hour, primary screen for plastid delayed-death inhibitors; AID 504834; Potency, µM (series often up to 28.7 µM), without a hit: at the highest dose activity change, negative = inhibition, usual class: inhibitors; actives 6.9% (n = 320,000); P. falciparum luciferase reporter growth, 96 h; also: potency is read from the fitted curve at half-maximal effect
#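 Two parasite generations (96 h, 37 C, 5% CO2) of compound exposure in infected erythrocytes (0.05% parasitemia, 2% hematocrit). Luciferase-reporter P. falciparum; decreased luminescence indicates inhibited growth, aimed at apicoplast-acting delayed death.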
# Pf growth 48h: P. falciparum growth inhibition at 48 hours (one generation); P. falciparum luciferase growth in erythrocytes, 48 h; Potency, µM (titrated, usually from 28.7 µM), for inactives: top-dose activity change, negative = inhibition, hits mostly inhibitors; actives 5.9% (n = 310,000); also: potency is read from the fitted curve at half-maximal effect
#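 Luminescence readout; reporter = integrated firefly luciferase in P. falciparum. RBC culture at 2% hematocrit, 0.1% parasitemia final, 37 C/5% CO2; decreased signal taken as growth inhibition.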
# HCMV antiviral: blocks human cytomegalovirus replication | HFF cells, HCMV-luciferase reporter, 72 h; hits give low values | activity change, negative = inhibition, % at 57.5 µM | actives 4.5% (n = 410,000) | AID 1259415; in the data active = activity change below about -60%; inconclusive = no clear call, values can overlap the other calls; inactive = above about -39%
#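 Cell-based, HFFs, 1000 cells/well, 16 h 37C; cpds in DMSO + HCMV-luc, MOI 1 PFU/cell; 72 h 37C; OneGlo luminescence after 5 min RT; norm. to buffer vs Salinomycin 10uM.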
# Sm TGR block: blocks Schistosoma mansoni thioredoxin glutathione reductase; Q962Y6; purified TGR, DTNB reduction, TNB absorbance 405 nm; Potency, µM (series often up to 114 µM), for inactives: at the highest dose activity change, negative = inhibition, hits mostly inhibitors; actives 3% (n = 360,000); AID 485364; also: potency is read from the fitted curve at half-maximal effect; nearly all actives have a fitted effect of over 60% in size
#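 TGR 20 nM + NADPH 100 uM (dispensed conc.), cpd preinc 15 min RT; start with NADPH (500 uM addition) then DTNB (15 mM addition). Kinetic TNB absorbance, 405 nm filter. Four-parameter Hill fit across titration.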
# Giardia FBPA inh: blocks Giardia fructose-bisphosphate aldolase activity. purified Giardia FBPA. Potency, µM (doses to about 59.6 µM), without a hit: at the top dose activity, negative = inhibition, hits mostly inhibitors. actives 0.71% (n = 290,000); also: potency is read from the fitted curve at half-maximal effect; nearly all actives have a fitted effect of over 55% in size
# Target sequence (A8B2U2 whole entry, looked up): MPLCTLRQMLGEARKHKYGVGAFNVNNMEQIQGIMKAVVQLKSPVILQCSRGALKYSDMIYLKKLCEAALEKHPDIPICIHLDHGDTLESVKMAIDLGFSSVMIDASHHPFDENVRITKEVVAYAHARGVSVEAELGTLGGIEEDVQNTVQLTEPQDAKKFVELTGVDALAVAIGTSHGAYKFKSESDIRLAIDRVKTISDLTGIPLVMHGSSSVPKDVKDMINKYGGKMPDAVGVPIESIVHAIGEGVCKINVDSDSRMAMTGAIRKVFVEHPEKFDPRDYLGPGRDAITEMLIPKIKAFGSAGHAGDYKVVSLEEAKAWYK
#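 Giardia FBPA (40 nM reagent) was preincubated 10 min at RT with compound (up to 57.5 uM final), then substrate plus GAPDH/TPI/NAD/arsenate coupling system with diaphorase/resazurin was added; resorufin fluorescence (525/598 nm) was read after 20 min.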
# * = called active by the depositor; ? = inconclusive; · = no result given; [ ] = another dose, or the depositor's remark. The list is not random: actives were taken first. Their share in the collection is about 14%. Unless noted, calls follow the shape of the dose curve; as a rule, active = well fitted curve in the direction sought with a large enough effect; inconclusive = small, poorly fitted or top-dose-only effect, or another doubt; inactive = no such curve, though single readings can be large; an effect the other way counts as inactive or inconclusive. % is scaled to controls: 0 for no effect and ±100 for the full control effect.
SMILES,Pf growth 96h,Pf growth 48h,HCMV antiviral,Sm TGR block,Giardia FBPA inh
COc1ccc(NC(=O)C2CCN(S(=O)(=O)c3ccc(Cl)c(C(F)(F)F)c3)CC2)cn1,·,·,-29,·,·
COc1cc(NC(=O)CSc2ncnc3scc(-c4ccccc4)c23)c(C(=O)O)cc1OC,8%,0%,-24,1%[57.1 µM],?
CN(C)/C=C/C1=C([N+](=O)[O-])C(c2cccc([N+](=O)[O-])c2)NC(=O)N1 (centres undefined),12%,5%,-25,?,-1%
Clc1ccc(Nc2c3c(nc4ncnn24)CCC3)cc1,?,?,6,6%,-5%
CSCCC1NC2(C(=O)Nc3c(Cl)cccc32)[C@@H]2C(=O)N(C3CCCC3)C(=O)[C@H]12 (some centres undefined),10µM*,?,2,-19%,-4%
CC1=C(C#N)C(c2ccc(O)cc2)C2=C(CCCC2=O)N1 (centres undefined),26%,0%,-7,0%,2%
N#Cc1ccccc1S(=O)(=O)N1CCC(C(=O)NCc2ccccc2CN2CCCC2)CC1,6.6µM*,?,3,-3%,·
Cc1cccc(NC(=O)c2cc(S(=O)(=O)N3CCCCCC3)cn2C)c1C,·,·,1,4%,·
CC12CCC(=O)N1C(C(=O)NNC(=O)c1ccccc1Cl)CS2 (centres undefined),-26%,4%,-90*,-10%,·
CCOc1ccc(-c2nc(C#N)c(N3CCCCCC3)o2)cc1,34%,?,-70*,-1%,-1%
Cc1ccc(C)c(C(=O)Nc2cc(C)nn2-c2nc(C)cc(C)n2)c1,?,13µM*,-27,-4%,3%
Cc1ccc(NC(=O)c2ccc([N+](=O)[O-])s2)cc1S(=O)(=O)N1CCOCC1,·,·,-94*,·,·
COC(=O)N/N=C/c1ccccc1OCc1ccccc1,0%,2%,?,1%,2%
O=C(NC(CC(=O)N1CCCC(C(F)(F)F)C1)c1ccccc1)c1ccccc1Cl (centres undefined),?,15%,-6,0%,·
CC(=O)Nc1ccc(C(=O)CN2CCN(c3ccccc3)CC2)cc1,-11%,-38%,0,14µM*,-6%
COc1ccc(NC(=O)c2ccco2)cc1NC(=O)c1ccco1,-9%,76%,16,-20%,5%
CC(=O)C1=C(C)NC(SCC(=O)c2ccc(Cl)cc2Cl)=C(C#N)C1c1ccco1 (centres undefined),?,?,-68*,0%,?
CC1(C)C(C=C(Cl)Cl)C1C(=O)N/N=C/c1ccccc1F (centres undefined),248%,?,?,-1%,-2%
COc1cc(C(CCN2CCCC(C)C2)c2c(OC)cc(OC)c3c2OC(=O)CC3c2ccc(N(C)C)cc2)cc(OC)c1OC (centres undefined),10µM*,9.3µM*,·,-15%,-4%
O=[N+]([O-])CC(=Nc1ccc(Cl)cc1)N/N=C\c1oc(O)c2ccccc12,44%,·,79,13µM*,-12%
CCNC(=O)C1(C)CCN(C(=O)c2cccc(OC(F)(F)F)c2)C1 (centres undefined),·,·,1,·,·
CC(C)(C)Nc1nc(SCC(=O)Nc2ccccc2)nc(N2CCOCC2)n1,?,9.3µM*,10,-3%,-10%
Cc1nn(CC(=O)NCCc2ccccc2)c(=O)c2ccccc12,-15%,17%,15,-3%,0%
CC1CN(C(=O)C(c2ccccc2)c2ccccc2)CC(C)O1 (centres undefined),?,·,-30,-27%,2%
Cc1cc(C)c(NC(=O)Cn2c(=O)n(CCCCC(=O)NCc3ccccc3Cl)c(=O)c3ccccc32)c(C)c1,·,·,-1,1%,·
O=c1c2sc3ccccc3c2n(Cc2ccc(F)cc2)c(=O)n1Cc1ccco1,·,·,13,0%,·
Fc1cccc(Cl)c1CNCCCSc1ncccn1,13µM*,-11%,14,-10%,?
Oc1cc(NCc2ccc(F)cc2)cc2cccnc12,1.9µM*,2.6µM*,-93*,-21%,·
O=C(NCc1ccccc1F)c1ccc2c(c1)OCO2,27%,·,23,8%,-1%
